Drawing on PubChem BioAssay AID2417 (National Center for Advancing Translational Sciences (NCATS), 2010), this text covers activity change (PNC), negative = inhibition for 47 compounds.

About 4,300 (3.1%) of roughly 140,000 compounds were called active. Another 21% or so got no clear call; they are omitted. The sample as a whole holds a higher share of actives than the screen did. Unmarked numbers belong to inactive results.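 How the source made its calls: active means readout at or below -70, meaning at least 70% loss of cells showing the perinucleolar compartment, a nuclear body marking cancer cells; inconclusive means readout between -30 and a set limit; inactive means the rest.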

The assay is described as follows: High Content Assay for Compounds that inhibit the Assembly of the Perinucleolar Compartment.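 Further: plate controls were DMSO wells for no effect and camptothecin positive control wells for full effect.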 As to conditions: PC3M PTB-GFP, PNC prevalence imaging, 16 h; at 10 µM; stronger effect = lower value. Put shortly: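 PC3M cells stably expressing PTB-GFP, 750–1000 cells/well, treated 16 h at 37 °C with compound (23 nl of library stock), in duplicate. After paraformaldehyde fixation and Hoechst stain, imaged at 20x; PNC prevalence scored by image analysis.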
On to `CCOC(=O)C1=C(C)NC(=O)NC1c1ccccc1` (configuration not stated), for which the activity change (PNC), negative = inhibition is 2.37%. As for `CCCCn1c(SCc2ncc(-c3ccccc3)o2)nc2cc(S(N)(=O)=O)ccc21`, the activity change (PNC), negative = inhibition was 27%. For `COCCCN(C(=O)Cn1ncc2c(=O)oc3ccc(C)cc3c21)C(C)c1ccncc1` (configuration not stated) the value was 3.72%. For `CC(C)CNC(=O)c1cc(-c2ccc(Br)cc2)on1`, the activity change (PNC), negative = inhibition was -2.59%. As to `O=C(CSCc1ccc(Cl)cc1)N1CCCCC1`, the activity change (PNC), negative = inhibition is 0.451%. Turning to `COC(=O)NNC(=O)C1CCC(C)CC1` (configuration not stated), the activity change (PNC), negative = inhibition is 21.6%.

On to `COCC(=O)Nc1nnc(COc2ccccc2)s1`, for which the activity change (PNC), negative = inhibition is 5.3%.

Consider `O=C(CN1C(=O)c2cccc3cccc(c23)C1=O)N1CCCCC1`, for which the activity change (PNC), negative = inhibition is -26%. To `CCOC(=O)c1c(C)n(C)c2ccc(OC)c(NS(=O)(=O)CC)c12` belongs -8.82%; to `C=CCn1c(SCc2c(C)noc2C)nc2sc3c(c2c1=O)CCC(C)C3` (configuration not stated), -26.1%; to `COc1ccccc1N1CCN(C(=O)C(=O)N/N=C/c2ccccc2F)CC1`, -114% (active). With `CCOC(=O)/C=C/C(=O)OCC(=O)NC(c1ccccc1)c1ccccc1`, the activity change (PNC), negative = inhibition was -28.2%.

`C=CCn1c(N)cc(=O)nc1SCC(=O)Nc1cccc2ccccc12`: the activity change (PNC), negative = inhibition is 69%. Regarding `CCCCOc1ccc(NC(=O)[C@@H]2CCCN2C(=O)C2CCN(S(=O)(=O)c3ccc(C)cc3)CC2)cc1`, the activity change (PNC), negative = inhibition was 7.21%. For `CCOC(=O)C1=C(C)N=C2c3ccccc3C(=O)C2C1c1ccc(Br)cc1` (configuration not stated), the activity change (PNC), negative = inhibition was -24.2%. To `O=C(Nc1ccccc1)N1CCN(Cc2ccccc2)CC1` belongs 47.3%; to `CCOC(=O)C1=C(C)N=c2s/c(=C\C(=O)OC)c(=O)n2C1c1ccc(OC)cc1` (configuration not stated), 0.912%; to `CNc1nc(Nc2ccc(C)c(Cl)c2)nc(N)c1[N+](=O)[O-]`, -113% (active).

As for `CC1(C)C(=O)Nc2ccccc2N1C(=O)COC(=O)Cn1cnc2ccccc2c1=O`, the activity change (PNC), negative = inhibition was -28.4%.

`Cc1ccc(C(=O)c2c(NC(=O)c3ccncc3)sc3c2CCCC3)cc1`: the activity change (PNC), negative = inhibition was -86.2% (active).

Turning to `Cc1cc(C)c(C#N)c(SCC(=O)NN2CC(=O)N(c3ccccc3F)CC2=O)n1`, the activity change (PNC), negative = inhibition was 43.3%. To `COc1ccc(C2CC(=O)Nc3cc(C)c(C)cc32)c(OC)c1OC` (configuration not stated) belongs -26.4%; to `N#C/C(=C/c1ccc(N2CCCCC2)o1)C(=O)NCCc1c[nH]c2ccccc12`, -86.8% (active); to `Cc1cc(Nc2ccccc2)n(C(=O)c2ccc(N)cc2)n1`, -86.2% (active). Take `O=C(Nc1ccccc1)c1ccc2c(c1)OCO2`: the activity change (PNC), negative = inhibition was 16.1%. For `O=C(COC(=O)/C=C/c1nc2ccccc2s1)Nc1ccccc1Oc1ccccc1`, the activity change (PNC), negative = inhibition is -108% (active). For the compound `COC(=O)c1ccc(Cc2ccccc2)o1`, the activity change (PNC), negative = inhibition is 13.6%. For the compound `CC(C)C[C@H](NC(=O)Nc1cccc(C(F)(F)F)c1)C(=O)O`, the activity change (PNC), negative = inhibition is -100% (active).

Turning to `COc1ccc(S(=O)(=O)NC(C)C(=O)Nc2cccc([N+](=O)[O-])c2)cc1` (configuration not stated), the activity change (PNC), negative = inhibition is -19.9%. For `COc1ccc(C(=O)O/N=C(\N)Cc2ccc(Cl)cc2Cl)cc1OC` the value was -26.7%.

In the case of `COc1ccccc1/C=N\Nc1cc(C)nc(-n2nc(C)cc2C)n1`, the activity change (PNC), negative = inhibition is -20.8%.

Consider `Cc1cc(Cl)c(S(=O)(=O)N(C)C)cc1OCC(N)=O`, for which the activity change (PNC), negative = inhibition is -29.4%. As for `CC(=O)Nc1ccc(NC(=O)c2sc3nc4c(c(-c5ccc(C)cc5)c3c2N)CCC4)cc1`, the activity change (PNC), negative = inhibition was 14%.

In the case of `COc1ccc(N2C(=O)C(CC(=O)Nc3ccc(F)cc3)N(CCc3cccs3)C2=O)cc1` (configuration not stated), the activity change (PNC), negative = inhibition is 20.2%. In the case of `Cc1ccc(-c2nc(CS(=O)CC(=O)NC3CCCC3)c(C)o2)cc1` (configuration not stated), the activity change (PNC), negative = inhibition is -106% (active). To `Cc1noc(C)c1C(=O)N1CCOCC1` belongs 0.83%; to `CS(=O)(=O)c1sc2nc(-c3ccccc3)cc(-c3ccccc3)c2c1N`, 18.6%; to `O=C(NCCN=C1NS(=O)(=O)c2ccccc21)c1ccc(S(=O)(=O)N2CCOCC2)cc1`, -5.59%. To `O=C(CC(NS(=O)(=O)c1ccc(Cl)cc1)c1ccco1)NC1CCCC1` (configuration not stated) belongs -84.2% (active); to `COc1ccc(Br)cc1CN(C)CC(=O)Nc1cc(Cl)cc(Cl)c1`, 5.92%; to `CCc1cccc(CC)c1NC(=O)COc1ccccc1C(=O)c1cc(C#N)c(=O)n(C2CCCCC2)c1`, -12.2%. For `Cc1ccn(-c2cccc(-n3ccc(C)n3)n2)n1`, the activity change (PNC), negative = inhibition is -4.25%. In the case of `O=C(CNCc1ccc(F)cc1)Nc1ccccc1-c1ccccc1`, the activity change (PNC), negative = inhibition was 23.9%. As for `COCc1cc(C)nc2sc3c(=O)n(-c4cccc5ccccc45)nnc3c12`, the activity change (PNC), negative = inhibition was 0.942%. As for `Cc1ccc(S(=O)(=O)N2CCC(C(=O)N[C@@H](C)C(=O)NCc3ccco3)CC2)cc1`, the activity change (PNC), negative = inhibition was 61.1%.

In the case of `COC(=O)C1=C(Nc2ccc(C)cc2)C=C(C)C(C(=O)OC)C1c1ccc(F)cc1` (configuration not stated), the activity change (PNC), negative = inhibition is -100% (active). In the case of `O=C(Cc1ccccc1)Nc1cccc(C(=O)N/N=C/c2ccco2)c1`, the activity change (PNC), negative = inhibition was -20.1%.
